# Screen size: about 5,500 compounds; about 2,000 (36%) were called active. Not shown: some 18% with an inconclusive outcome. Some of the results follow. A number with no mark means an inactive call. Rule as the data show it: active = normalized growth mostly below about 0.91 (no sharp cut-off); inconclusive = no clear call, values can overlap the other calls; inactive = mostly above about 0.92.
# Assay: chemical genetic growth profiling, strain panel (AID 1159580);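 also: tested at 20 µM; growth read once vehicle control cultures reached saturation at 30 °C; 1 = growth at the plate median or of vehicle wells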
# Conditions: S. cerevisiae deletion strains, growth OD
compound,measurement,setting,value
N=C(N)c1ccc(OCCCCCOc2ccc(C(=N)N)cc2)cc1,normalized growth,"locus YAL013W, strain DEP1, stronger effect = lower value",1
same,normalized growth,"locus YAL021C, strain ccr4, stronger effect = lower value",0.908
same,normalized growth,"locus YAL026C, strain drs2, stronger effect = lower value",0.951
same,normalized growth,"locus YAL030W, strain snc1, stronger effect = lower value",0.935
same,normalized growth,"locus YBL061C, strain skt5, stronger effect = lower value",0.966
same,normalized growth,"locus YBR009C, strain hhf1, stronger effect = lower value",0.952
same,normalized growth,"locus YBR021W, strain FUR4, stronger effect = lower value",1.07
same,normalized growth,"locus YBR023C, strain chs3, stronger effect = lower value",0.986
same,normalized growth,"locus YBR171W, strain sec66, stronger effect = lower value",0.946
same,normalized growth,"locus YBR229C, strain ROT2, stronger effect = lower value",0.978
same,normalized growth,"locus YBR231C, strain swc5, stronger effect = lower value",0.919
same,normalized growth,"locus YBR279W, strain paf1, stronger effect = lower value",0.93 (active)
same,normalized growth,"locus YCL011C, strain gbp2, stronger effect = lower value",0.945
same,normalized growth,"locus YCL016C, strain dcc1, stronger effect = lower value",0.939
same,normalized growth,"locus YCL029C, strain bik1, stronger effect = lower value",0.89 (active)
same,normalized growth,"locus YCL061C, strain MRC1, stronger effect = lower value",0.916 (active)
same,normalized growth,"locus YCL069W, strain vba3, stronger effect = lower value",0.963
same,normalized growth,"locus YCR088W, strain abp1, stronger effect = lower value",0.966
same,normalized growth,"locus YDL005C, strain med2, stronger effect = lower value",0.979
same,normalized growth,"locus YDL035C, strain GPR1, stronger effect = lower value",0.901
same,normalized growth,"locus YDL040C, strain nat1, stronger effect = lower value",0.965
same,normalized growth,"locus YDL074C, strain BRE1, stronger effect = lower value",0.942
same,normalized growth,"locus YDL101C, strain DUN1, stronger effect = lower value",0.989
same,normalized growth,"locus YDL134C, strain PPH21, stronger effect = lower value",0.955
same,normalized growth,"locus YDL185W, strain tfp1, stronger effect = lower value",0.964
same,normalized growth,"locus YDL192W, strain arf1, stronger effect = lower value",0.933
same,normalized growth,"locus YDR001C, strain nth1, stronger effect = lower value",0.974
same,normalized growth,"locus YDR069C, strain doa4, stronger effect = lower value",1
same,normalized growth,"locus YDR101C, strain arx1, stronger effect = lower value",0.875 (active)
same,normalized growth,"locus YDR137W, strain rgp1, stronger effect = lower value",1
same,normalized growth,"locus YDR150W, strain NUM1, stronger effect = lower value",0.989
same,normalized growth,"locus YDR159W, strain sac3, stronger effect = lower value",0.85 (active)
same,normalized growth,"locus YDR162C, strain NBP2, stronger effect = lower value",0.941
same,normalized growth,"locus YDR195W, strain ref2",0.968
same,normalized growth,"locus YDR297W, strain sur2, stronger effect = lower value",0.958
same,normalized growth,"locus YDR318W, strain mcm21, stronger effect = lower value",0.878 (active)
same,normalized growth,"locus YDR334W, strain swr1, stronger effect = lower value",0.958
same,normalized growth,"locus YDR335W, strain msn5, stronger effect = lower value",0.977
same,normalized growth,"locus YDR388W, stronger effect = lower value",0.938
same,normalized growth,"locus YDR392W, strain spt3, stronger effect = lower value",0.808
same,normalized growth,"locus YDR502C, strain sam2, stronger effect = lower value",0.907 (active)
same,normalized growth,"locus YEL003W, strain gim4, stronger effect = lower value",0.929
same,normalized growth,"locus YEL037C, strain rad23, stronger effect = lower value",0.945
same,normalized growth,"locus YEL061C, strain CIN8 (second series), stronger effect = lower value",0.945
same,normalized growth,"locus YEL061C, strain CIN8, stronger effect = lower value",0.965
same,normalized growth,"locus YER015W, strain faa2, stronger effect = lower value",0.922 (active)
same,normalized growth,"locus YER016W, strain bim1, stronger effect = lower value",0.963
same,normalized growth,"locus YER110C, stronger effect = lower value",0.95
same,normalized growth,"locus YER111C, strain swi4, stronger effect = lower value",0.967
same,normalized growth,"locus YER155C, strain BEM2 (second series), stronger effect = lower value",0.874
same,normalized growth,"locus YER155C, strain BEM2, stronger effect = lower value",0.986
same,normalized growth,"locus YER167W, strain BCK2, stronger effect = lower value",0.915
same,normalized growth,"locus YFR010W, strain ubp6, stronger effect = lower value",0.954
same,normalized growth,"locus YGL078C, strain dbp3, stronger effect = lower value",0.929
same,normalized growth,"locus YGL086W, strain mad1, stronger effect = lower value",0.874 (active)
same,normalized growth,"locus YGL167C, strain pmr1, stronger effect = lower value",0.974
same,normalized growth,"locus YGL173C, strain kem1, stronger effect = lower value",0.865 (active)
same,normalized growth,"locus YGL227W, strain vid30, stronger effect = lower value",0.984
same,normalized growth,"locus YGL240W, strain doc1, stronger effect = lower value",0.991
same,normalized growth,"locus YGL248W, strain PDE1, stronger effect = lower value",0.964
same,normalized growth,"locus YGL253W, strain hxk2, stronger effect = lower value",0.8 (active)
same,normalized growth,"locus YGR078C, strain PAC10, stronger effect = lower value",0.947
same,normalized growth,"locus YGR135W, strain pre9, stronger effect = lower value",0.937
same,normalized growth,"locus YGR229C, strain SMI1, stronger effect = lower value",0.929
same,normalized growth,"locus YGR252W, strain gcn5, stronger effect = lower value",0.819
same,normalized growth,"locus YHR013C, strain ard1, stronger effect = lower value",1.09
same,normalized growth,"locus YHR027C, strain rpn1, stronger effect = lower value",0.946
same,normalized growth,"locus YHR030C, strain SLT2, stronger effect = lower value",0.974
same,normalized growth,"locus YHR079C, strain IRE1 (second series), stronger effect = lower value",0.888 (active)
same,normalized growth,"locus YHR094C, strain hxt1, stronger effect = lower value",0.94
same,normalized growth,"locus YHR129C, strain ARP1, stronger effect = lower value",0.968
same,normalized growth,"locus YHR142W, strain chs7, stronger effect = lower value",0.972
same,normalized growth,"locus YHR200W, strain rpn10, stronger effect = lower value",0.871 (active)
same,normalized growth,"locus YIL066C, strain RNR3, stronger effect = lower value",0.917
same,normalized growth,"locus YIL073C, strain SPO22, stronger effect = lower value",0.675
same,normalized growth,"locus YIL125W, strain kgd1, stronger effect = lower value",0.903 (active)
same,normalized growth,"locus YIR030C, strain dcg1, stronger effect = lower value",0.93
same,normalized growth,"locus YJL092W, strain hpr5, stronger effect = lower value",0.919
same,normalized growth,"locus YJL095W, strain BCK1 (second series), stronger effect = lower value",0.959
same,normalized growth,"locus YJL095W, strain BCK1, stronger effect = lower value",0.892
same,normalized growth,"locus YJL115W, strain asf1, stronger effect = lower value",0.923
same,normalized growth,"locus YJL129C, strain trk1, stronger effect = lower value",0.995
same,normalized growth,"locus YJL134W, strain LCB3, stronger effect = lower value",0.967
same,normalized growth,"locus YJL154C, strain vps35, stronger effect = lower value",0.989
same,normalized growth,"locus YJL164C, strain tpk1, stronger effect = lower value",0.974
same,normalized growth,"locus YJL166W, strain qcr8, stronger effect = lower value",0.978
same,normalized growth,"locus YJL168C, strain set2, stronger effect = lower value",0.925 (active)
same,normalized growth,"locus YJL187C, strain SWE1 (second series), stronger effect = lower value",0.929

# — PubChem BioAssay AID1159580 (chemical genetic matrix, 2015)
